This is part of a sample that, as a whole, favours compounds with a hit. Of some 83,000 tested, about 20% had one in any assay.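 Negative percent growth values reflect cell death: -40 means 40% of the cells present at the start died, and -100 means all died.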 Values without a mark were called inactive. Active and inactive are the calls of the source. Rule for the calls: active = growth percent below 10; inactive = the rest.

Some test systems named below: HCT-15 colon; HT29 colon; SNB-75 CNS; U251 CNS; PC-3 prostate; SK-MEL-5 melanoma; UACC-62 melanoma; LOX IMVI melanoma; SK-MEL-28 melanoma; SK-MEL-2 melanoma; EKVX NSCLC; SN12C renal; UO-31 renal; TK-10 renal; ACHN renal; CAKI-1 renal; A498 renal; CCRF-CEM leukemia; MOLT-4 leukemia.
Holding throughout (test): NCI-60 one-dose screen, 48 h (100 = growth as untreated, 0 = no growth, -100 = all killed)
Common to all, as to conditions: 10 µM unless noted

For the compound `Cc1cc(=O)oc2cc(Oc3nc(-c4ccc(Cl)cc4)cn4c(-c5ccc(Cl)cc5)cnc34)ccc12`, the growth in the test with HCT-15 colon is 63.8%; in the test with HT29 colon, 47.7%; in the test with SNB-75 CNS, 91.6%; with U251 CNS it was 88.1%; in the test on PC-3 prostate, 87.9%; with SK-MEL-5 melanoma, 84.4%. Also, the growth was 99.3% in the test on UACC-62 melanoma; 84.4% with LOX IMVI melanoma; 38.3% with SK-MEL-28 melanoma; 106% with SK-MEL-2 melanoma; 106% with EKVX NSCLC; 100% in the test with SN12C renal. The growth in the test with UO-31 renal was 85.5%; in the test on TK-10 renal, 104%; in the test with ACHN renal, 97.7%; with CAKI-1 renal it was 90.2%; with A498 renal it was 105%; in the test on CCRF-CEM leukemia, 80.6%. Moreover, the growth in the test on MOLT-4 leukemia is 74.5%.
As to `Cc1ccc(SCN2CCN(c3cccc(Cl)c3)CC2)cc1`, the growth in the test with HCT-15 colon was 93.1%; with HT29 colon, 110%; with SNB-75 CNS it was 85.4%; in the test with U251 CNS it was 89.1%; in the test on PC-3 prostate, 101%; with SK-MEL-5 melanoma, 93.7%. In addition, the growth in the test with UACC-62 melanoma is 89%; in the test with LOX IMVI melanoma it was 81.6%; with SK-MEL-28 melanoma, 120%; in the test with SK-MEL-2 melanoma it was 102%; in the test with EKVX NSCLC it was 90.2%; in the test with SN12C renal, 75.6%. Also, the growth in the test with UO-31 renal was 86.6%; in the test on TK-10 renal, 97.7%; with ACHN renal, 104%; in the test with CAKI-1 renal it was 70.7%; with A498 renal it was 85.5%; with CCRF-CEM leukemia it was 38.7%. For the same compound, the growth in the test on MOLT-4 leukemia was 83.4%.
As to `C/C=C/C(N)=O`, the growth in the test with HCT-15 colon is 96.9%; in the test on HT29 colon, 102%; with SNB-75 CNS it was 90.6%; in the test on U251 CNS, 104%; in the test on PC-3 prostate, 93.9%; with SK-MEL-5 melanoma, 96.7%. Also, the growth in the test with UACC-62 melanoma is 105%; in the test on LOX IMVI melanoma, 99.3%; in the test on SK-MEL-28 melanoma, 93%; in the test on SK-MEL-2 melanoma, 119%; in the test on EKVX NSCLC, 95.9%; with SN12C renal, 106%. Further, the growth in the test on UO-31 renal was 91.7%; in the test on TK-10 renal, 105%; with ACHN renal, 96.8%; in the test with CAKI-1 renal, 98%; with A498 renal, 108%; with CCRF-CEM leukemia it was 35.6%. For the same compound, the growth with MOLT-4 leukemia is 96.2%.
In the case of `CCNS(=O)(=O)c1ncnc2nc[nH]c12`, the growth was 94.3% with HCT-15 colon; 114% in the test with HT29 colon; 122% in the test on SNB-75 CNS; -14% (active) with U251 CNS; 85.2% in the test with PC-3 prostate; 113% in the test with SK-MEL-5 melanoma. Also, the growth is 94.7% in the test on UACC-62 melanoma; 22% in the test on LOX IMVI melanoma; 143% in the test with SK-MEL-28 melanoma; 109% in the test on SK-MEL-2 melanoma; 104% with EKVX NSCLC; 112% in the test on SN12C renal. Besides, the growth in the test with UO-31 renal was 85.8%; in the test with TK-10 renal, 122%; in the test with ACHN renal it was 119%; in the test on CAKI-1 renal, 94.9%; with A498 renal, 110%; in the test on CCRF-CEM leukemia it was 91.1%. Besides, the growth in the test on MOLT-4 leukemia is 122%.
Regarding `Nc1cc2ccncc2c2ccccc12`, the growth in the test on HCT-15 colon is 75.1%; with HT29 colon, 65.2%; with SNB-75 CNS, 116%; with U251 CNS, 81.1%; in the test on PC-3 prostate, 83.1%; with SK-MEL-5 melanoma, 76.9%. Besides, the growth in the test with UACC-62 melanoma was 60.7%; with LOX IMVI melanoma it was 50.8%; with SK-MEL-28 melanoma, 103%; with SK-MEL-2 melanoma, 45.5%; with EKVX NSCLC, 60.4%; in the test with SN12C renal, 52.7%. The growth is 51.6% in the test with UO-31 renal; 80.6% in the test on TK-10 renal; 36.4% in the test on ACHN renal; 58.2% in the test on CAKI-1 renal; 67.5% with A498 renal; 66.9% in the test with CCRF-CEM leukemia. Also, the growth in the test with MOLT-4 leukemia is 50.2%.
`COc1cccc(/C=C\C(=O)c2ccccc2)c1`: the growth in the test with HCT-15 colon is 66.3%; in the test with HT29 colon, 73.4%; in the test with SNB-75 CNS it was 78.9%; in the test with U251 CNS it was 35.1%; with PC-3 prostate, 63.5%; in the test on SK-MEL-5 melanoma, 90.8%. In addition, the growth with UACC-62 melanoma was 70.7%; with LOX IMVI melanoma, 30.3%; in the test on SK-MEL-28 melanoma it was 103%; in the test with SK-MEL-2 melanoma, 105%; in the test on EKVX NSCLC it was 90.7%; in the test with SN12C renal, 70.1%. Moreover, the growth in the test with UO-31 renal was 60.2%; in the test on TK-10 renal it was 102%; in the test on ACHN renal it was 75%; with CAKI-1 renal it was 66.6%; in the test with A498 renal, 93.8%; in the test with CCRF-CEM leukemia, 25.2%. The growth in the test with MOLT-4 leukemia is 28.8%.
In the case of `CCOC(=O)Cc1cnn(C)c1NC(=O)c1ccc(Cl)cc1NC(C)=O`, the growth was 110% with HCT-15 colon; 110% in the test with HT29 colon; 76% in the test with SNB-75 CNS; 111% in the test with U251 CNS; 94.6% with PC-3 prostate; 95.3% with SK-MEL-5 melanoma. The growth in the test on UACC-62 melanoma is 99.7%; with LOX IMVI melanoma, 107%; in the test on SK-MEL-28 melanoma, 130%; in the test with SK-MEL-2 melanoma, 84.6%; in the test on EKVX NSCLC, 76.3%; in the test with SN12C renal, 94.8%. Besides, the growth in the test on UO-31 renal is 91.6%; with TK-10 renal it was 78.8%; in the test on ACHN renal, 111%; in the test with CAKI-1 renal, 64.8%; with A498 renal it was 105%; in the test on CCRF-CEM leukemia it was 97.8%. Also, in the test on MOLT-4 leukemia, the growth was 102%.
On to `COC1/C=C\OC2(C)Oc3c(C)c(O)c4c(O)c(c(CN(C)CCO)c(O)c4c3C2=O)NC(=O)/C(C)=C\C=C/C(C)C(O)C(C)C(O)C(C)C(OC(C)=O)C1C` (configuration not stated), for which the growth in the test on HCT-15 colon is 104%; with HT29 colon, 140%; in the test with SNB-75 CNS it was 83.2%; with U251 CNS, 109%; in the test on PC-3 prostate it was 97.2%; with SK-MEL-5 melanoma, 108%. The growth is 97.6% with UACC-62 melanoma; 94.9% in the test with LOX IMVI melanoma; 124% with SK-MEL-28 melanoma; 105% with SK-MEL-2 melanoma; 95.1% with EKVX NSCLC; 105% in the test with SN12C renal. For the same compound, the growth in the test with UO-31 renal is 80.3%; with TK-10 renal it was 114%; in the test on ACHN renal, 103%; in the test with CAKI-1 renal, 68.5%; with A498 renal it was 115%; with CCRF-CEM leukemia it was 98.3%. In the test with MOLT-4 leukemia, the growth is 112%.
